# From PubChem
# RXFP1 antag – RXFP1 (human) relaxin receptor antagonism; Q9HBX9; HEK293-RXFP1, relaxin-stimulated cAMP HTRF, 30 min; active compounds read low; activity change, negative = inhibition, % at 57.5 µM; 350,000 tested, 0.59% active; AID 1259400;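 active = activity change of -60% or lower, but not beyond a set lower limit; inconclusive = change between -60% and -40%, or beyond the set limit; inactive = change above -40%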; note: % is set by controls: 0 for no effect and ±100 for the full control effect
# Target sequence (Q9HBX9 whole entry, looked up): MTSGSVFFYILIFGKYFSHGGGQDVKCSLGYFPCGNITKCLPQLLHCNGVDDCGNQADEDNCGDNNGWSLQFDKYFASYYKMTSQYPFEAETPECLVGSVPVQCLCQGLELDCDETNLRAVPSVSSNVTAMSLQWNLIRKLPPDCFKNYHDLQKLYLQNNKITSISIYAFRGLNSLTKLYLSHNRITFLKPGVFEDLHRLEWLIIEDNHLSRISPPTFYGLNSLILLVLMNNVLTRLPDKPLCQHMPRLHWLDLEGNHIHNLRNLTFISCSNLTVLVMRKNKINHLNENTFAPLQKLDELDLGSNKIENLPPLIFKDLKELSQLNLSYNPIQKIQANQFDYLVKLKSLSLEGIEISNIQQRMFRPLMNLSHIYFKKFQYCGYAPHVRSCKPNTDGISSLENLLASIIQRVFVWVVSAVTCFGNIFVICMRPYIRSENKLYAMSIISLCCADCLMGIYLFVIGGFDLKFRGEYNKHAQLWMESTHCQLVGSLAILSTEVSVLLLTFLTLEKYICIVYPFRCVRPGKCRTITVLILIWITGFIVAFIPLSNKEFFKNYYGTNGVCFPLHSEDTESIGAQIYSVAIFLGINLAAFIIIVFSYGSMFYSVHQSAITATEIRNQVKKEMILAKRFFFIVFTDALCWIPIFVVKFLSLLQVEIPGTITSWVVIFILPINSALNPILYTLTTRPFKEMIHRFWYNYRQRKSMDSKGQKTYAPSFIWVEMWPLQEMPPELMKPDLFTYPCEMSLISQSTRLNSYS
# RXFP1 ag – activates the human relaxin receptor RXFP1; Q9HBX9; HEK293T-RXFP1 cAMP TR-FRET, 30 min; response scale: percent of porcine relaxin response, buffer zero; Potency, µM (doses to about 57.5 µM), for the others: at the top dose activation, most hits filed as activators; 370,000 tested, 0.3% active; note: potency is the fitted concentration of half-maximal effect; % is set by controls: 0 for no effect and ±100 for the full control effect; nearly all actives have a fitted effect of over 60% in size
#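 HEK293 cells stably expressing RXFP1, treated 30 min at 37C with compounds plus PDE4 inhibitor Ro 20174; cAMP measured by HTRF TR-FRET. Normalized to buffer and 29 nM porcine relaxin; EC50 by Hill fit.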
# gsp antag – gsp mutant antagonism. gsp-mutant cells, cAMP HTRF, 30 min. Potency, µM (top dose mostly 76.9 µM), for the others: at the highest dose activity change, negative = inhibition, actives largely listed as inhibitors. 340,000 tested, 0.4% active; calls by dose curve; cell line not stated here;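 note: intracellular cAMP measured with PDE inhibitor Ro 20-1724 present during compound exposure; potency is the fitted concentration of half-maximal effect; % is set by controls: 0 for no effect and ±100 for the full control effect; nearly all actives have a fitted effect of over 65% in size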
#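 HTRF cAMP read-out (cAMP-d2 plus anti-cAMP antibody-K in lysis buffer, 30 min RT). Before lysis, cells are exposed to compounds with […] for 30 min at 37C in DPBS containing Ca/Mg, BSA and Tween 20.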
# gsp agonist – agonists of gsp mutant (McCune-Albright syndrome). gsp mutant cells, cAMP HTRF, 30 min. Potency, µM (titrated, usually from 76.9 µM), inactives show top-dose activation (cAMP increase), usual class: activators. 340,000 tested, 0.13% active. AID 624287; active = well fitted activation curve with a large enough effect; inconclusive = small, poorly fitted or top-dose-only effect, or another doubt; inactive = no such curve, though single readings can be large or run the other way; cell line not stated here;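 note: phosphodiesterase inhibitor Ro 20-1724 added with compounds to block cAMP breakdown; potency is the fitted concentration of half-maximal effect; nearly all actives have a fitted effect of over 60% in size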
#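 Cells stably selected in G418 were plated at 2000/well, grown 16-24 hr, then given compounds in DMSO with the PDE inhibitor […] (300 uM solution added) for 30 min at 37C; cAMP was read by HTRF.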
# PTHR1 agonist – activates the human parathyroid hormone receptor PTHR1. HEK293 GP2 PTHR1 cells, GloSensor cAMP luminescence, 1 h. Q03431. Potency, µM (highest dose often 115 µM), inactives show top-dose activation, usual class: activators. AID 743266. 410,000 tested, 0.075% active; note: potency is the fitted concentration of half-maximal effect; nearly all actives have a fitted effect of over 55% in size
#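 HEK-293-derived GP2 cells expressing PTHR1 and a GloSensor cAMP reporter, 3,000/well, plated overnight, given luciferin plus IBMX (each 0.5 mM as added) for 1 h at 37 °C, then compound for 1 h at 37 °C. Luminescence was read after 15 min at room temperature.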
# The depositor's hits bear a star; i = inactive; ? = inconclusive; · = no result shown; [ ] = dose if it differs, or a comment. In the library only some 1% were active in any assay of this set; here they are far more common. Unless noted, calls come from the whole dose curve; as a rule, active = well fitted curve in the direction sought with a large enough effect; inconclusive = small, poorly fitted or top-dose-only effect, or another doubt; inactive = no such curve, though single readings can be large; an effect the other way counts as inactive or inconclusive.
SMILES,RXFP1 antag,RXFP1 ag,gsp antag,gsp agonist,PTHR1 agonist
ClC1=C(Cl)[C@]2(Cl)[C@@H]3[C@@H]4C[C@@H]([C@H]5O[C@@H]45)[C@@H]3[C@@]1(Cl)C2(Cl)Cl,-21,·,·,·,·
Oc1c(Cl)cc(Cl)cc1CN1CCN(Cc2ccccc2)CC1,0,1%,-9%,-30%,i
O=C(CNC(=O)c1cccc(Cl)c1)Nc1ccc(Br)cc1C(=O)c1ccccc1,-5,3%,40µM*,10%,i
C[C@H](CO)N1C[C@H](C)[C@@H](CN(C)Cc2ccc(-c3ccccc3)cc2)Oc2c(NC(=O)c3ccncc3)cccc2C1=O,·,·,32µM*,·,-15%
FC(F)(F)c1ccc(CNCCc2c[nH]c3ccccc23)cc1,-6,2%,14%,13%,-92%
C[C@@H]1CC2=CC(=O)CC[C@@H]2[C@H]2CC[C@@]3(C)[C@@H](CC[C@]3(C)O)[C@@H]21,-12,·,·,·,·
CCNC(C)Cc1ccc2c(c1)OCO2 (stereo not given),8,·,·,·,·
CC(=O)Nc1ccccc1C(=O)OCc1ccc(C(=O)c2ccccc2)cc1,-4,0%,1.8µM*,-7%,?
O=C1NC(=O)N(Cc2ccccc2Cl)C(=O)/C1=C/c1cccs1,-6,-1%,3%,-31%,-49%
CCN(CC)C(=O)N[C@@H]1C=C2c3cccc4[nH]cc(c34)C[C@@H]2N(C)C1,-16,·,·,·,·
Clc1cccc(CNCCc2c[nH]c3ccccc23)c1,-84*,1%,13%,8%[15.4 µM],i
O=c1[nH]c2ccccc2n1C1CCN(CCCC(c2ccc(F)cc2)c2ccc(F)cc2)CC1,-68*,6%,-20%,·,-49%
CN1C(=O)C(Cc2ccsc2)C(=O)N(C)C1=O,-4,2%,4%,-21%,28µM*
COc1cc(CCN)c(OC)cc1Br,-6,·,·,·,·
CC(=O)Nc1ccccc1C(=O)OCC(=O)c1ccc2ccccc2c1,30,0%,25µM*,-6%,15%[57.5 µM]
CC(C)=CC1C(C(=O)OCN2C(=O)C3=C(CCCC3)C2=O)C1(C)C (stereo not given),-95*,·,·,·,·
Nc1ccccc1C(=O)OCC(=O)c1ccc2c(c1)OCCO2,-9,1%,?,0%,-23%
CCC1CC2CC3c4[nH]c5ccc(OC)cc5c4CCN(C2)C13 (stereo not given),-31,·,·,·,·
Oc1c(Cl)cccc1Cc1cc(Cl)cc(Cl)c1O,-110*,·,-13%,4%,-23%
Cc1ccc(S(=O)(=O)N(C)C[C@@H]2Oc3ncc(Br)cc3C(=O)N([C@H](C)CO)C[C@@H]2C)cc1,10,·,·,-58%,0%
O=C(O)c1ccc(=O)[nH]c1,8,·,·,·,·
CC(C)CN(CC(C)C)c1ccc(C=C2C(=O)NC(=S)NC2=O)cc1[N+](=O)[O-],-63*,0%,?,-41%,-24%
O=C1NC(=O)N(Cc2ccc(F)cc2)C(=O)/C1=C/c1cccs1,-74*,2%,1%,-14%[15.4 µM],-26%
O=C(O)c1sc2cc(Cl)ccc2c1Cl,·,14µM*,·,·,·
C=CCC1(C(C)CC)C(=O)NC(=O)NC1=O (stereo not given),-23,·,·,·,·
SMILES,RXFP1 antag,RXFP1 ag,gsp antag,gsp agonist,PTHR1 agonist
CN1C(=O)C(Cc2nc3ccccc3c(=O)n2-c2ccccc2)c2ccccc21 (stereo not given),-17,2%,35µM*,-4%,?
ClCCCN1CCN(c2cccc(Cl)c2)CC1,14,·,·,·,·
O=C1CC(N2CCC(n3c(=O)[nH]c4ccccc43)CC2)C(=O)N1c1ccc(F)cc1 (stereo not given),3,0%,2%,10%,-13%
CC(=O)Nc1ccccc1C(=O)OCc1cccc(F)c1,-3,4%,11%,9%[15.4 µM],i
COc1cc(CC#N)cc(OC)c1OC,-5,·,·,·,·
CCOC(=O)C1(CCc2ccccc2)CCN(Cc2cccc3cnccc23)CC1,-83*,-3%,-22%,1%[15.4 µM],-33%
C[C@H]1[C@@H]2Cc3ccc(O)cc3[C@]1(C)CCN2C,11,·,·,·,·
Cc1ccc(-n2c(O)c(/C=N/Nc3ccccc3)c(=O)[nH]c2=O)cc1C,-70*,0%,-1%,?,-4%
